LDHA inh: blocks human lactate dehydrogenase A | purified LDHA, NADH/diaphorase-resazurin fluorescence; hits give low values | activity change, % (values are at about 110 or 230 µM) | hit rate 0.15% among 480,000; in the data active = activity change below about -30%; inconclusive = mostly about -25% to -30%;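 also: plate controls were DMSO wells for no effect and wells without enzyme for full effect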
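Remaining NADH was detected by diaphorase (0.133 mg/mL) converting 37 µM resazurin to fluorescent resorufin, read at 0 and 20 minutes. The preceding 5-minute room-temperature reaction used 2 nM LDHA, 0.2 mM sodium pyruvate and 0.06 mM NADH at pH 7.4.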
RORgamma inh: ROR gamma (mouse) transcription inhibition; Potency, µM (highest dose often 53.6 µM), for the others: at the highest dose activity change, negative = inhibition, actives largely listed as inhibitors; Drosophila S2 Gal4-RORgamma UAS-luciferase reporter, 20 h; hit rate 5.4% among 310,000; P51450; AID 2551; also: potency is read from the fitted curve at half-maximal effect; nearly all actives have a fitted effect of over 60% in size
Target sequence (P51450 whole entry, looked up, the tested form may be a part): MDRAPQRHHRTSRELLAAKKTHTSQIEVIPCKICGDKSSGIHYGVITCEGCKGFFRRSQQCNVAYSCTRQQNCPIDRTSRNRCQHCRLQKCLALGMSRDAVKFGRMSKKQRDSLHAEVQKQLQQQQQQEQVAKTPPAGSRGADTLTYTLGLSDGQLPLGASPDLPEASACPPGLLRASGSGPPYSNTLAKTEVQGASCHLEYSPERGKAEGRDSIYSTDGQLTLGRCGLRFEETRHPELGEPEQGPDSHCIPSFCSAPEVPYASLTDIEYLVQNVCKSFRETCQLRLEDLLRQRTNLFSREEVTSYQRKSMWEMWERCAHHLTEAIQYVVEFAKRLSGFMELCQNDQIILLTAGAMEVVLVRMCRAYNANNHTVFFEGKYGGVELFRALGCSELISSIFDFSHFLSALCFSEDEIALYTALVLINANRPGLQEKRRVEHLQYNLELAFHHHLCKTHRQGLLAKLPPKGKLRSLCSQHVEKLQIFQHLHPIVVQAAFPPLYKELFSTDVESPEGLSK
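Stable Schneider cell line, Gal4 DNA-binding domain fused to ROR gamma, UAS-luciferase. Cmpd 1 hr RT → CuSO4 700 uM final → 20 hr RT → luciferase reagent 10 min → luminescence.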
TDP1 cell noCPT: qHTS for Inhibitors of human tyrosyl-DNA phosphodiesterase 1 (TDP1): qHTS in cells in absence of CPT. hit rate 15% among 420,000. Potency, µM (series often up to 46.2 µM), for inactives: at the highest dose activity change, negative = growth inhibition, actives largely listed as inhibitors. DT40 Tdp1-/- hTDP1 cells, no CPT, ATP luminescence, 48 h. AID 686978, 2013; also: potency is read from the fitted curve at half-maximal effect; nearly all actives have a fitted effect of over 55% in size
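Luminescent ATP content (CellTiter-Glo) served as the growth readout. Knockout chicken DT40 cells expressing human TDP1 were exposed to compounds without camptothecin for a minimum 48 hr at 37 °C.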
TDP1 cell CPT: growth inhibition of DT40 Tdp1-/-;hTDP1 cells with camptothecin (screen for TDP1 inhibitors); chicken DT40 Tdp1-/-;hTDP1 cells + 20 nM CPT, ATP luminescence, 48 h; Potency, µM (series often up to 46.2 µM), inactives show at the top dose activity change, negative = growth inhibition, most hits filed as inhibitors; hit rate 12% among 420,000; AID 686979; also: potency is read from the fitted curve at half-maximal effect; nearly all actives have a fitted effect of over 55% in size
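Chicken DT40 Tdp1-/- cells complemented with human TDP1, 400 cells/well, exposed to compounds plus 20 nM camptothecin for at least 48 h at 37 C; viability read as ATP content by CellTiter-Glo luminescence.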
VP16 counter: Gal4-VP16 reporter inhibition counter-screen; Drosophila S2 Gal4-VP16 UAS-luciferase, luminescence, 20 h; hit rate 3.5% among 310,000; AID 2546; Potency, µM (titrated, usually from 53.6 µM), without a hit: at the highest dose activity, negative = inhibition, actives largely listed as inhibitors;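 also: Gal4-VP16 expression switched on by copper sulfate through the metallothionein promoter; potency is read from the fitted curve at half-maximal effect; nearly all actives have a fitted effect of over 50% in size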
IL-1B inflam inh: inflammasome signaling inhibition, IL-1 beta readout; THP-1 LPS/ATP IL-1B secretion, AlphaLISA, 16 h; hits give low values; activity change, % at 57.5 µM; hit rate 4.7% among 360,000; AID 743279; in the data active = activity change below about -50%; inconclusive = mostly about -30% to -49%
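THP-1 cells pretreated 1 hr with compounds (up to 57.5 uM final), then stimulated with LPS (250 ng/mL final) plus ATP (1.25 mM final); secreted IL-1B measured by AlphaLISA after 16 hr, decreased signal indicating inhibition.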
An asterisk follows results filed as active; ? = inconclusive; nt = no result given; [ ] = dose if it differs, or a comment. A selection: hits, their analogues and other compounds. The true share with any hit is near 18%. Unless noted, calls follow the shape of the dose curve; as a rule, active = well fitted curve in the direction sought with a large enough effect; inconclusive = small, poorly fitted or top-dose-only effect, or another doubt; inactive = no such curve, though single readings can be large; an effect the other way counts as inactive or inconclusive. Unless noted, % is scaled to controls: 0 for no effect and ±100 for the full control effect.

SMILES	LDHA inh	RORgamma inh	TDP1 cell noCPT	TDP1 cell CPT	VP16 counter	IL-1B inflam inh
CCCCn1c(=O)[nH]c(=O)c2c1nc(COC(=O)/C=C/c1ccc(OCC#N)c(OC)c1)n2C	11.2	nt	nt	nt	nt	nt
COc1ccc(NS(=O)(=O)c2cc(NC(=O)c3ccc(Cl)cc3)ccc2N2CCOCC2)cc1	4.1	nt	2.31µM*	2.59µM*	nt	-25.9
Clc1ccc(-c2nnc(-c3ccccc3)c(N3CCSCC3)n2)cc1	-4.8	19.7%	?	20.6µM*	0.6%	-29.7
C#CCOC(=O)C[N+](C)(C)C/C=C(/C)Cl	-5.4	nt	nt	nt	nt	nt
CC(=O)Nc1ccc(NC(=O)CSc2ncc(C(=O)Nc3ccc(Cl)cc3)c(=O)n2C)cc1	-7.3	nt	?	?	nt	4.2
CCN(CC)S(=O)(=O)c1ccc(NC(=O)Cc2cn3ccsc3n2)cc1	-10.2	nt	nt	nt	nt	nt
COc1ccc(CCNc2oc(-c3ccc(OC)c(OC)c3)nc2C#N)cc1OC	-2.1	nt	nt	nt	nt	nt
CN(/N=C/c1ccc(O)cc1O)c1ncc(C(F)(F)F)cc1Cl	3.9	7.94µM*	?	?	-11.2%	-22.7
Cc1ccccc1NC(=O)C(=O)NCC1CCCN1S(=O)(=O)c1cccs1 (stereo unspecified)	0.5	nt	?	-29.1%	nt	4.0
CCOC(=O)c1cc2c(=O)c3cc(C)ccc3oc2nc1C	-7.8	30.3%	14.6µM*	?	-12.5%	-2.4
CCn1c(=NC(=O)c2ccc(N3C(=O)CCC3=O)cc2)sc2c(OC)ccc(OC)c21	-2.0	-19.7%	?	23.1µM*	-25.5%	-7.6
CCCCOc1ccc(C#N)cc1OCC	26.6	nt	nt	nt	nt	nt
O=C(NCCc1ccccc1)c1c2c(nc3ccccc13)C(=O)N(C1CCCCC1)C2	4.5	nt	18.4µM*	11.6µM*	nt	nt
O=C1N(Cc2ccccc2)c2ccccc2C12OCCO2	-1.8	16.1%	-24.3%	-1.0%	-1.3%	17.8
CCCCCCCNC(=O)C1(CC2CC(c3cccc(Br)c3)=NO2)CCN(C(=O)Cc2ccc(F)cc2)CC1 (stereo unspecified)	-6.0	nt	16.4µM*	?	nt	-58.7*
CCOc1ccc(N(C)S(=O)(=O)c2ccc(C)c(C(=O)Nc3nnc(C4CC4)s3)c2)cc1	3.2	nt	4.61µM*	-8.5%	nt	-3.1
O=C(Oc1ccc2c(-c3cc4cc(Cl)ccc4oc3=O)cc(=O)oc2c1)N1CCOCC1	-22.4	nt	nt	nt	nt	nt
CCOc1ccc(CSC(=N)N)cc1Cl	-6.7	-12.2%	11.6µM*	14.6µM*	-10.1%	-51.6*
CCn1c(-c2ccc(Cl)cc2)n[nH]c1=S	-12.0	10µM*	-15.8%	-1.0%	12.6µM*	-6.2
O=C(OCc1ccccc1)N1CCOCCN(C(=O)OCc2ccccc2)CCOCC1	-4.6	-0.1%	25.9µM*	25.9µM*	7.1%	-4.7
CCOc1ccc(CCNC(=O)c2ccc3[nH]c(C)c(C)c3c2)cc1	4.0	nt	20.6µM*	?	nt	nt
CSc1ccccc1NC(=O)CN(C)C(=O)c1cc(S(=O)(=O)N2CCOCC2)ccc1Cl	1.1	nt	nt	nt	nt	nt
C=C1C(=O)OC2C=C(CO)C3OC3C3OC3(C)CC(OC(=O)/C(=C/C)COC(C)=O)C12 (stereo unspecified)	-7.6	nt	1.84µM*	1.3µM*	nt	-101.3*
Cc1cc(Cc2ccccc2)c(C)cn1	3.5	nt	nt	nt	nt	nt
COC(=O)c1cc(-c2ccco2)nc2c(C)cccc12	6.8	nt	nt	nt	nt	nt
SMILES	LDHA inh	RORgamma inh	TDP1 cell noCPT	TDP1 cell CPT	VP16 counter	IL-1B inflam inh
CCOC(=O)C1CCN(C(c2cc3c(C)ccc(C)c3[nH]c2=O)c2nnnn2C2CCCCC2)CC1 (stereo unspecified)	1.7	17.3%	?	28.2µM*	6.2%	13.4
COc1cccc(CN2CCCC(C(=O)c3ccc4c(c3)OCO4)C2)c1O (stereo unspecified)	0.5	-0.3%	-0.1%	-14.5%	18.1%	-23.9
COc1ccc(-c2csc(NC(=O)CSc3nc4ccccc4c(=O)[nH]3)n2)cc1	-20.3	?	?	?	-24.3%	64.4
Cc1ccc(SCc2nc(-c3ccccc3)no2)cc1	-1.3	33.5%	-13.7%	-8.9%	21.4%	-2.5
O=C(NCc1ccco1)c1nc2c(nnn2Cc2ccccc2Cl)c(=O)[nH]1	1.8	14.1µM*	?	?	7.94µM*	2.8
COC(=O)c1[nH]c2cc(C)ccc2c1NC(=O)CN1CCCc2ccccc21	14.2	17.8%	25.9µM*	?	?	-26.5
COc1ccc(Nc2nc(N)nc(CSc3nc(C)cc(C)n3)n2)cc1	1.2	21.1%	?	-1.1%	-10.1%	-28.3
COc1ccc(NC(=O)C(CCSC)NC(=O)C2CCC(C)CC2)cc1OC (stereo unspecified)	6.5	nt	nt	nt	nt	nt
NC(=O)[C@@H]1CCCN1C(C(=O)O)c1cn(CCC(=O)O)c2cc(F)ccc12 (stereo partly specified)	6.6	nt	nt	nt	nt	nt
Cc1ccc(C(=O)OCC(=O)c2cccs2)cc1O	3.3	nt	nt	nt	nt	nt
Cc1ccsc1/C=N\NC(=O)c1ccc2c(c1)OCO2	-2.7	7.08µM*	?	?	?	0.0
O=C(/C=C/Nc1ccccc1C(F)(F)F)c1ccc(Br)cc1	-19.8	nt	nt	nt	nt	nt
COc1ccc(C(CNC(=O)c2oc3ccc(Cl)cc3c2C)N2CCCCC2)cc1 (stereo unspecified)	-10.1	-35.1%	23.1µM*	16.4µM*	-2.7%	-0.2
Cc1c(-c2ccccc2)nn2c1NC(=O)CC2C(=O)Nc1ccc2c(c1)OCO2 (stereo unspecified)	-2.9	nt	nt	nt	nt	nt
CC(C)C[C@H](NC(=O)c1nc[nH]c1C(=O)N1CCN(C(=O)OC(C)(C)C)CC1)C(=O)OCc1ccccc1	3.0	8.91µM*	16.4µM*	18.4µM*	?	-71.0*
COc1ccccc1N1CCN(c2nc(-c3ccc(C)cc3)nc3ccccc23)CC1	-1.4	nt	23.1µM*	23.1µM*	nt	nt
Cc1ccc(C(=O)N/C(=C/c2ccc(-c3ccc([N+](=O)[O-])cc3)o2)C(=O)NCCCN(C)C)cc1	-0.5	nt	20.6µM*	20.6µM*	nt	nt
Cc1nn(CC(O)c2ccccc2F)c(=O)c2ccccc12 (stereo unspecified)	-10.7	nt	nt	nt	nt	nt
